# Rpn11 block – Rpn11 (PSMD14) deubiquitinase inhibitors, primary screen, biochemical, fluorescence polarization, uHTS; human 26S proteasome, Ub4-pepOG fluorescence polarization; 20S core pre-blocked with epoxomicin; AID 588493, 2011; inhibition, % at 20 µM; 26S proteasome non-ATPase regulatory subunit 14 (Homo sapiens), O00487; hit rate 0.59% among 360,000;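 active = inhibition at 20 µM, scaled to each plate's controls, above about 33%, limit read from the data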
# CTSL1 counter – Fasciola hepatica cathepsin L1 inhibitors, primary screen, counter-screen for PFM18AAP inhibitor project, biochemical, QFRET, fluorogenic peptide substrate; recombinant F. hepatica cathepsin L1, Z-Leu-Arg-MCA fluorescence; inhibition, % at 5.96 µM; hit rate 0.49% among 300,000; AID 1906, 2009;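 active = inhibition above the mean of all tested compounds plus 3 SD, set per screening campaign, cut at about 17% in these data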;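 note: 0% = plate median of test compound wells and 100% = 1 µM Z-Phe-Ala-diazomethylketone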
# PHOSPHO1 inh – PubChem AID 1565 | inhibition, % at 13.3 µM | recombinant PHOSPHO1, absorbance phosphatase assay | hit rate 1.1% among 290,000 | Phosphoethanolamine/phosphocholine phosphatase (Homo sapiens), Q8TCT1; in the data active = inhibition above about 60%
# Target sequence (Q8TCT1 whole entry, looked up): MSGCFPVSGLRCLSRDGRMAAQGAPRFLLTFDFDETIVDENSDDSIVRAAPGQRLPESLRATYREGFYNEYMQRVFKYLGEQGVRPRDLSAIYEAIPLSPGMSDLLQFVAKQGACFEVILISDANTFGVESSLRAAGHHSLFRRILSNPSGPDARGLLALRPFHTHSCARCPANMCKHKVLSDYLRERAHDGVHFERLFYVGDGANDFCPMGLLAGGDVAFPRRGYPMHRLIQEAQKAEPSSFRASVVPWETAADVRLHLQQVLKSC
# TPT1 inh – Candida albicans TPT1 enzyme inhibitors, primary screen, biochemical, fluorescence polarization; tRNA 2'-phosphotransferase TPT1 (Candida albicans SC5314); recombinant caTPT1, FP RNA substrate dephosphorylation; inhibition, % at 5 µM; hit rate 0.81% among 300,000; AID 1962, 2009;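 active = inhibition above the mean of all tested compounds plus 3 SD, set per screening campaign, cut at about 24% in these data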;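 note: plate controls were DMSO alone for no effect and ferristatin control at 100 nM for full effect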
# NRP1-CendR mod – modulators of CendR peptide binding to NRP-1, primary screen, biochemical, fluorescence polarization, uHTS; Neuropilin-1 (Homo sapiens), O14786; FAM-RPARPAR peptide binding to NRP-1; inhibition, % at 25 µM; hit rate 0.85% among 360,000; AID 602438, 2012;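 active = inhibition or corrected inhibition above about 18%, plus a signal ratio from 0.5 to 1.5, limit read from the data, passing the limit was not always enough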
# HNF4A DNA FP – change in binding of human HNF4A to DNA, primary screen, biochemical, fluorescence polarization, FITC-DNA | AID 1224865, 2016 | Hepatocyte nuclear factor 4-alpha (Homo sapiens), P41235 | hit rate 0.3% among 360,000 | activity change, % at 10 µM | 1 h; in the data active = activity change above about 30%, passing the limit was not always enough
# TPT1 inh confirm – Candida albicans TPT1 inhibitors, confirmation, biochemical, fluorescence polarization, triplicate; shares compounds with TPT1 inh; recombinant caTPT1, RNase T1 coupled; inhibition, % at 5 µM; hit rate 74% among 2,400;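 active = inhibition above the primary screen limit, the mean inhibition of all tested compounds plus 3 SD, cut at about 25% in these data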
# RNase T1 counter – RNase T1 inhibitors, counter-screen for TPT1 inhibitor project, biochemical, fluorescence polarization; shares compounds with TPT1 inh; RNase T1 cleavage, 1536-well; inhibition, % at 5 µM; hit rate 83% among 2,400; AID 2153, 2009;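 active = inhibition above the solvent-only control well mean plus 3 SD, limit set per screening run, cut at about 23% in these data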;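 note: plate controls were DMSO wells with enzyme for no effect and wells without RNase T1 for full effect; inhibitors block cleavage so intact labeled substrate keeps polarization high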
# Target sequence (P00651 whole entry, looked up): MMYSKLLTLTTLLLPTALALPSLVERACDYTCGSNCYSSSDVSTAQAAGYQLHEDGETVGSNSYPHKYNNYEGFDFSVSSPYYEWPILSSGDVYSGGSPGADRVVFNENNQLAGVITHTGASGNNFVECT
# * hit, by the source's call; . = not tested or not shown. Hits are enriched below; roughly 3.3% of the tested compounds scored in any of these assays.
SMILES,Rpn11 block,CTSL1 counter,PHOSPHO1 inh,TPT1 inh,NRP1-CendR mod,HNF4A DNA FP,TPT1 inh confirm,RNase T1 counter
CN(C)S(=O)(=O)c1cccc(NC(=S)N/N=C/c2cc(Br)ccc2O)c1,.,1,0,25*,-40,14,53*,59*
COC(=O)c1sccc1NC(=O)c1ccc(OC)cc1,-5,2,11,63*,2,3,4,5
CC(=O)c1ccc(S(=O)(=O)NCC(=O)NC(c2nc3ccccc3[nH]2)C(C)C)cc1 (centres undefined),4,.,.,.,1,-3,.,.
CC(=O)Nc1ccc(NC(=O)c2ccc(C)c(S(=O)(=O)Nc3cccc(C)c3)c2)cc1,-5,2,45,-1,9,-1,.,.
Cc1ccc(S(=O)(=O)N2CCC(=O)N(C(COCc3ccc(C(F)(F)F)cc3)Cc3ccccc3)CC2)cc1 (centres undefined),7,-1,-11,-8,8,6,.,.
CCOC(=O)/C(=C\C=C1/Sc2cc(OCC)c(OCC)cc2N1CC)C(C)=O,.,6,0,147*,121,-90,123*,123*
O=C(CCCCl)NC1=NN(c2ccccc2)C(=O)C1,1,-5,2,35*,8,0,7,8
CC(/C=N/n1c(-c2n[nH]c3c2CCC3)n[nH]c1=S)=C\c1ccco1,1,2,4,33*,-10,-1,4,9
CC1=CC2=NC(=O)/C(=C/c3coc4ccc(Cl)cc4c3=O)C(=N)N2O1,.,2,3,78*,134,55,73*,77*
CC(C)N1CCc2c(sc(NC(=O)c3ccc(S(=O)(=O)N4CCOCC4)cc3)c2C(N)=O)C1,16,2,-2,36*,-30,0,43*,56*
COc1ccc(C(=O)OCCN2CCOCC2)cc1,-5,-4,6,0,0,-2,.,.
CCOC(=O)c1ccc(NS(=O)(=O)c2ccc(SC)cc2)cc1,4,2,-14,2,6,-5,.,.
CCOC(=O)c1c(Nc2ccc(Cl)cc2)sc(/C=C2\C=Nc3ccccc32)c1O,.,-5,9,36*,-84,45*,46*,54*
CCc1cccc(OCCCn2ccnc2)c1,5,0,-6,36*,5,0,3,9
CCOC(=O)c1cnc(N)nc1C(F)(F)F,-6,2,35,-3,-5,3,.,.
CCN(CC)C1=CC2=CC(=C(C#N)C#N)CCC2CC1 (centres undefined),.,4,0,32*,134,-99,22,37*
CN1CCN(C(CNS(=O)(=O)c2ccc(Br)cc2)c2ccc3c(c2)OCO3)CC1 (centres undefined),-1,-2,.,0,-5,-1,.,.
COc1cc(Cl)cc(CN2CCC(CCC(=O)NC3CC3)CC2)c1OC,-1,0,39,2,8,1,.,.
CCOc1cc(/C=C2/SC(=S)N(Cc3ccccc3)C2=O)ccc1O,.,3,.,26*,-152,38*,38*,48*
COc1ccc(Br)cc1C1CC(=O)N2CN(Cc3ccccc3)CSC2=C1C#N (centres undefined),1,-1,24,-1,-7,4,.,.
CC(=O)c1ccc(-c2ccc(/C=C(/Sc3n[nH]c(C)n3)C(=O)O)o2)cc1,.,8,33,78*,-153,25,79*,91*
CCn1c(-c2csc3ccccc23)n[nH]c1=S,7,-1,-6,1,6,0,.,.
COc1ccc(CC(NC(C)=O)C(=O)NC2CCN(C(=O)Nc3ccccc3C)CC2)cc1OC (centres undefined),5,-4,49,-1,9,-2,.,.
O=C(/C=C/c1ccc([N+](=O)[O-])cc1)/C=C/c1ccco1,6,3,16,27*,-32,-24,24,31*

# Screening results from PubChem.
